Consider 4 molecules from PubChem BioAssay.

Several values for one entry are separate records, joined by “and”; a condition that tells them apart may be missing. Equal values may be shown once. Where a structure was tested more than once in an assay, its records may differ in their call. Activity calls are given as the source filed them. Unless noted, how the calls were made is not given here.

A short description of test [1]: P. berghei load reduction in hepatocytes – cell-based, HepG2, luciferase luminescence, HepG2 viability, primary screen (AID 624349; in the data active means parasite load remaining mostly below about 12%, no sharp cut-off; inactive means mostly above about 10%;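 further: 100% = mean of DMSO negative control wells on the same plate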). The note with it: P. berghei liver stage in HepG2, luciferase luminescence, concentration not given here; parasite load remaining: stronger effect = lower value; viability: measured here: HepG2 viability without parasites.
A short description of test [2]: signal quenchers or enhancers, Cy5 substrate/SSB – biochemical, NIH Clinical Collection, E. coli SSB, artefact control for HCV NS3 helicase inhibitor project (AID 743268). The note with it: Cy5-oligo bound E. coli SSB, fluorescence interference.
In test [3] the test system is Hepatitis C virus NS3 helicase. Kind of test: blockers of NS3h binding to DNA – biochemical, fluorescence polarization, NIH Clinical Collection, primary screen (AID 743270). Particulars: NS3 helicase binding to Cy5-dT15 DNA, stronger effect = higher value, concentration not given here.
The target in test [4] is Single-stranded DNA-binding protein (Escherichia coli (strain K12)) (UniProt P0AGE0). The experiment in a line: SSB-ssDNA binding inhibitors – biochemical, fluorescence polarization, NIH Clinical Collection, counter-screen for HCV NS3 helicase inhibitor project (AID 743271; in the data active means inhibition above about 28%). The note with it: E. coli SSB-DNA binding, stronger effect = higher value, concentration not given here.
Test [5] is described as follows: compounds distorting NS3 helicase fluorescence signal – biochemical, NIH Clinical Collection, artefact control for HCV NS3 helicase inhibitor project (AID 743272).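 Further: HCV NS3 helicase with a Cy5 labelled single stranded DNA probe.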 Particulars: fluorescence interference counterscreen, HCV NS3 helicase assay; stronger effect = lower value.
A short description of test [6]: Wnt pathway potentiators raising nuclear beta-catenin – imaging, WNT3A-conditioned medium, mouse C2C12, NPC library, primary screen (AID 1117326; in the data active means nuclear beta-catenin stimulation mostly above about 4.2%, no sharp cut-off; inactive means mostly below about 10%). Particulars: stronger effect = higher value.
Test [7] in a line: stimulators of insulin release from INS-1E, primary screen, cell-based, 5 mM glucose, NPC library (AID 1117329;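 active means compound raises insulin release from rat beta cells at 5 mM glucose, no numeric limit stated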). The note with it: rat INS-1E insulin secretion, at 10 µM, stronger effect = higher value.
The nature of test [8]: growth inhibition of GSK3B-pretreated HCT116 cells – cell-based, CellTiter-Glo, 0.2 to 20 µM (AID 1117336;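 active means compounds lowering colon cancer cell viability after pretreatment blocking the GSK3B kinase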). Particulars: HCT116 viability after GSK3B inhibitor, at 20 µM, stronger effect = higher value.
Test [9] can be described thus: inhibition of endothelial tube formation, primary screen, imaging, VEGF stimulated, CD31 staining, tube area, NPC library (AID 1117340;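 active means compound that reduces growth-factor-driven endothelial tube area in a mixed cell culture, no cutoff stated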). The note with it: VEGF-stimulated ADSC/ECFC co-culture, at 10 µM, stronger effect = higher value.
Test [10] is described as follows: GLP1 release stimulators, primary, NCI-H716, NPC library (AID 1117341;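 active means compound raises GLP1 secretion from the human gut endocrine cells, with no numeric limit stated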). The note with it: NCI-H716 cells, at 10 µM, stronger effect = higher value.
Test [11] is described as follows: HCT116 colon cancer cell growth inhibition, primary screen, CellTiter-Glo luminescence, NPC library (AID 1117342;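 active means compounds that lower survival of HCT116 colon cancer cells in the luminescence readout, no numeric limit stated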). Particulars: at 20 µM (top of the series).
Test [12] in a line: reduced SW480 viability measured with CellTiter-Glo, NPC library, primary (AID 1117343;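 active means compounds that lower viability of the colon cancer cells in the luminescence readout, with no numeric limit stated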). The note with it: CellTiter-Glo luminescence; at 20 µM (top of the series).
A short description of test [13]: NPC library primary testing for decreased DLD-1 cell viability via CellTiter-Glo (AID 1117346;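 active means compounds that lower survival of DLD-1 colon cancer cells in the luminescence readout, no cutoff given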). The note with it: DLD-1 viability, CellTiter-Glo luminescence; at 20 µM (top of the series).
The target in test [14] is 6-phosphogluconate dehydrogenase, decarboxylating (Homo sapiens) (UniProt P52209). Kind of test: inhibition of human phosphogluconate dehydrogenase – biochemical, recombinant enzyme, NADPH absorbance, primary screen (AID 1159550;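 active means at least 20% inhibition of 6-phosphogluconate dehydrogenase activity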). The note with it: recombinant 6PGD, NADPH absorbance 341 nm; at 10 µM; stronger effect = higher value.
Sequence of 6-phosphogluconate dehydrogenase, decarboxylating (Homo sapiens) (P52209 whole entry, looked up): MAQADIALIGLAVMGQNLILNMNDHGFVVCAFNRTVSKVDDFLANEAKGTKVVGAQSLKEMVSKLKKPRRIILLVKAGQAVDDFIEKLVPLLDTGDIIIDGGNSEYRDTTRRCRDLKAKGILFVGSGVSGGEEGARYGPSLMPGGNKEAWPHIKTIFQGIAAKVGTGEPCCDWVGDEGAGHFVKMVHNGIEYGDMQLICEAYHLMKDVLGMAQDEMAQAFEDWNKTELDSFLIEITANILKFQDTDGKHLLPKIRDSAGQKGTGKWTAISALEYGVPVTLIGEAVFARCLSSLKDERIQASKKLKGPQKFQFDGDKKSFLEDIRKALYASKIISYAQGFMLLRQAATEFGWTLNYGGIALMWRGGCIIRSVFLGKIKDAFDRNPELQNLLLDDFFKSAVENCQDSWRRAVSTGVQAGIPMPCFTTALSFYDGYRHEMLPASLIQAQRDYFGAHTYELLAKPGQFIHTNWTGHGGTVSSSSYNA
A short description of test [15]: EMT-state selective cytotoxicity in co-culture – imaging, PC-3E GFP, TEM4-18 mCherry, primary screen (AID 1345086;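 active means compounds killing one labelled cell type while sparing the other, by normalised counts and ratio limits, not self-fluorescent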;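 on all read-outs here: cells exposed to compound for 72 h before imaging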;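 on red/green cell ratio (normalised): normalised mesenchymal count divided by normalised epithelial count so high means epithelial killing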). Particulars: PC-3E GFP / TEM4-18 mCherry co-culture, imaging cell counts, at 1 µM; for red/green cell ratio (normalised): actives lie on both sides, counts scaled to control wells, 1 = unselective.
Test [16] can be described thus: viability loss with induced miR-34 in A549 – imaging, A549 dox-inducible miR-34, nuclei and caspase counts, primary screen (AID 1347080;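 active means compounds whose cell count with miR-34 switched on is under 0.7 times the count with it off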). The note with it: A549 miR-34 inducible, Hoechst nuclei count, 48 h.
Test [17] is described as follows: MELAS cybrid and Rieske KO viability enhancers – cell-based, MELAS cybrids, Rieske KO mouse fibroblasts, CellTiter-Glo, primary screen (AID 1508586;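 active means mean z-score across replicates of 1.96 or higher in either the MELAS or the Rieske mutant cell line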;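 further: z relative to plate mean and SD of compound and empty wells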). Particulars: low glucose.
In test [18] the target is NAD(+) hydrolase SARM1 (Homo sapiens) (UniProt Q6SZW1). The experiment in a line: blocking NAD cleavage by SARM1 SAM-TIR – cell lysate, NAD-Glo luminescence (AID 1508614;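 active means compound whose remaining NAD level is above about 45 nM, limit read from the data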). The note with it: SAM-TIR HEK293T lysate NADase, at 1 µM, stronger effect = higher value.
Sequence of NAD(+) hydrolase SARM1 (Homo sapiens) (Q6SZW1 whole entry, looked up, the tested form may be a part): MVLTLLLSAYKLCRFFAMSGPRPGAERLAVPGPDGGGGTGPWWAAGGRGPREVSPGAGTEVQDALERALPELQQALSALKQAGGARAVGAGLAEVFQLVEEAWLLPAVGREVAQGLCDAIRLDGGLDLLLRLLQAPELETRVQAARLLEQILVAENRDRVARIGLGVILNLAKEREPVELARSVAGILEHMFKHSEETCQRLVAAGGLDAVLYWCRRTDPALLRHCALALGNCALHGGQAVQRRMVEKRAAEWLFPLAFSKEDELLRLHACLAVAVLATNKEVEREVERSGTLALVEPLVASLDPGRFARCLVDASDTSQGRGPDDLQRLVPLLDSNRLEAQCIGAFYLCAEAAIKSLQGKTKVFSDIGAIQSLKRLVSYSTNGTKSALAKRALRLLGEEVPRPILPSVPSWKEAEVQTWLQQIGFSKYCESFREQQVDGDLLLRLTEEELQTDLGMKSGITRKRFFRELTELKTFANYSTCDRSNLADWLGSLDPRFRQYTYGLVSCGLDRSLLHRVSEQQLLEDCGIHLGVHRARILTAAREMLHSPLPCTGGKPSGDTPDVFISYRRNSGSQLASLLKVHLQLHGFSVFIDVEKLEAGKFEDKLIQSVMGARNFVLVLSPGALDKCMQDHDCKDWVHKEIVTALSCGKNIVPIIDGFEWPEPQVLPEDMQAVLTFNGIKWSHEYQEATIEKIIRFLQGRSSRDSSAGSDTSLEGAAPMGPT
For test [19], the target named is Mitogen-activated protein kinase 7 (Homo sapiens) (UniProt Q13164). The experiment in a line: Gal4-ERK5 driven luciferase induction – cell-based, HTS, primary screen (AID 1508626;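 active means luciferase signal above three times the same-plate solvent-only control wells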;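 further: luciferase driven by Gal4-ERK5 fusion binding five Gal4 sites before minimal TATA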). Particulars: HeLa Gal4-ERK5 transactivation, 18 h, at 5 µM, stronger effect = higher value.
Sequence of Mitogen-activated protein kinase 7 (Homo sapiens) (Q13164 whole entry, looked up, the tested form may be a part): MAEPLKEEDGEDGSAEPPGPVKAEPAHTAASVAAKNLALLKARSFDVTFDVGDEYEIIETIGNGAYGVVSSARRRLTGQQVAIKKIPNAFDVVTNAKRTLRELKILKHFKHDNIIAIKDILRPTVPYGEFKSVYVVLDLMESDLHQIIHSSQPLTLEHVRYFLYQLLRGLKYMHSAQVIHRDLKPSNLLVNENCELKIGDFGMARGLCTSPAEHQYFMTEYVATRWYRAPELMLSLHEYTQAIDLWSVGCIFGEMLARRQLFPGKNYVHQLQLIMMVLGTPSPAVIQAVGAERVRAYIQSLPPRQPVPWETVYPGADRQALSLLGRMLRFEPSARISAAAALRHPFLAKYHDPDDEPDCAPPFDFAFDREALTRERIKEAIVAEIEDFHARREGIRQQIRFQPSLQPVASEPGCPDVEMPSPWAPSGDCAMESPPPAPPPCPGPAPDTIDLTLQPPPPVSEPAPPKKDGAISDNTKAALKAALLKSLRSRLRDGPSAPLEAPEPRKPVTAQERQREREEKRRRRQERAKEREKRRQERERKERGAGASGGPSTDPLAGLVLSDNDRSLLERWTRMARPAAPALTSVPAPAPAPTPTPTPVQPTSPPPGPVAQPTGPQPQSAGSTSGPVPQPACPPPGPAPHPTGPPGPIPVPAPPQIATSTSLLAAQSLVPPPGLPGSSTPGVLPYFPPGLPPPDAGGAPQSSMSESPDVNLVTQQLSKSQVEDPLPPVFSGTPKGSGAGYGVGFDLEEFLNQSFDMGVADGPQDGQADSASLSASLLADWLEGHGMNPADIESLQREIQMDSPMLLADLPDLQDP
For test [20], the system named is F380Y. The experiment in a line: BK channel mutant inhibitors and activators – cell-based, U2OS BacMam, thallium flux, beta subunits, selectivity assay, profiling panel (AID 1259406;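 active means thallium flux through the channel raised or lowered by more than 3 SD from vehicle-only wells, actives on both sides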;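 further: initial slope of Thallos dye fluorescence rise after thallium is added; log ratio against the mean of 0.3% DMSO vehicle wells on the same plate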). Particulars: U2OS BacMam BK variants, at 30 µM.
The mark [21] stands for this setting: measured here: epithelial PC-3E GFP cell survival.
Setting [22] is: measured here: mesenchymal TEM4-18 mCherry cell survival.
Where [23] appears, read: stronger effect = lower value, cell number ratio, induced over uninduced.
Setting [24] is: measured here: relative caspase fold change +Dox/-Dox.
[25] abbreviates: measured here: total cells with miR-34 induction, stronger effect = lower value.
Setting [26] is: measured here: total cells without miR-34 induction.
[27] abbreviates: MELAS cybrid survival, CellTiter-Glo 48 h, stronger effect = higher value.
The mark [28] stands for this setting: Rieske KO mouse fibroblast survival, CellTiter-Glo 72 h.

For `CN(C)CCN(Cc1ccccc1)c1ccccn1`, the parasite load remaining in test [1] is 50.9% (inactive) and 109% (inactive). The viability in [1] is 82.5% and 67.3%. The fluorescence ratio in test [2] was 1.01 (inactive); in [5], 0.93 (inactive). Also, the inhibition in [3] was 0.4% (inactive); in test [4], -0.87% (inactive); in [14], 4.76% (inactive). In addition, the nuclear beta-catenin stimulation in test [6] (at 10 µM) is 1.1% (inactive); in test [6] (stimulation, at 2 µM), 0.8%. For the same molecule, the insulin secretion stimulation in [7] was 13% (inactive). In addition, the viability decrease in test [8] was -23.2% (inactive). For the same molecule, the tube area decrease in test [9] was 5.3% (inactive). For the same molecule, the GLP1 secretion stimulation in test [10] was 4.8% (inactive). For the same molecule, the inhibition of viability in test [11] is 13.3% (inactive). The viability decrease (inhibition) in [12] is -2.1% (inactive); in [13], -41.1% (inactive). The red/green cell ratio (normalised) in [15] was 0.96 (inactive). Moreover, the results for the normalised cell number in [15] (setting [21]) and in test [15] (setting [22]) were 1.02 and 0.99, respectively. For the same molecule, the fold change in test [16] (setting [23]) is 1.02 (inactive) and 1.23 (inactive) and 0.865 (inactive); in test [16] (setting [24]) it was 1.94 and 0.367 and 2.89. For the same molecule, the cell count was 10300 and 8350 and 10800 in [16] (setting [25]); 10100 and 6800 and 12500 in test [16] (setting [26]). The z-score was -0.152 (inactive) and -0.218 (inactive) in [17] (setting [27]); -0.132 and 0.37 in [17] (setting [28]). The remaining NAD in test [18] was 10 nM (inactive). Moreover, in test [19], the luciferase signal is 32 AU (inactive). Moreover, the log fold change Tl+ flux in test [20] was -0.114 (active).

With `C#C[C@]1(O)CC[C@H]2[C@@H]3CCC4=Cc5oncc5C[C@]4(C)[C@H]3CC[C@@]21C`, the fluorescence ratio in test [2] was 1.05 (inactive); in test [5] it was 1.01 (inactive). Also, the values for the inhibition in [3], in [4] and in [14] were -3.18% (inactive), 4.1% (inactive) and 14% (inactive), respectively. For the same molecule, the nuclear beta-catenin stimulation in test [6] (at 10 µM) was -0.9% (inactive); in test [6] (stimulation, at 2 µM), 0%. The insulin secretion stimulation in test [7] is 1.9% (inactive). In addition, in test [8], the viability decrease was 76.5% (active). In [9], the tube area decrease was 15% (inactive). The GLP1 secretion stimulation in test [10] is 1.4% (inactive). Besides, the inhibition of viability in test [11] is 82.4% (active). The figures for the viability decrease (inhibition) in [12] and in [13] were 84.4% (active) and 75.7% (active), respectively. Further, the fold change is 0.976 (inactive) and 0.855 (inactive) and 0.842 (inactive) in test [16] (setting [23]); 3.35 and 1.24 and 1.49 in test [16] (setting [24]). The cell count in test [16] (setting [25]) was 7160 and 7050 and 6060; in [16] (setting [26]), 7330 and 8240 and 7200. Moreover, the z-score in test [17] (setting [27]) is -0.753 (inactive) and -0.503 (inactive); in test [17] (setting [28]) it was -0.343 and -0.0493. In test [18], the remaining NAD was 10 nM (inactive). For the same molecule, the luciferase signal in [19] is 32 AU (inactive). Further, the log fold change Tl+ flux in [20] is -0.00831 (inactive).

As to `OCCN(CCO)c1nc(N2CCCCC2)c2nc(N(CCO)CCO)nc(N3CCCCC3)c2n1`, the fluorescence ratio in [2] was 0.96 (inactive); in [5] it was 0.85 (inactive). Besides, the inhibition in test [3] was 2.27% (inactive); in [4] it was 5.62% (inactive); in [14], 11% (inactive). In addition, the nuclear beta-catenin stimulation in test [6] (at 10 µM) is 0.7% (inactive); in test [6] (stimulation, at 2 µM), 1.8%. Further, the insulin secretion stimulation in [7] is 0.7% (inactive). In addition, in test [8], the viability decrease was 20.5% (inactive). Also, in test [9], the tube area decrease is 8.6% (inactive). Moreover, the GLP1 secretion stimulation in test [10] was 8% (inactive). The inhibition of viability in test [11] is 61.4% (active). Moreover, the values for the viability decrease (inhibition) in [12] and in test [13] were 41.1% (inactive) and 4.3% (inactive), respectively. The red/green cell ratio (normalised) in [15] was 1.08 (inactive). Further, the normalised cell number worked out at 1.13 in test [15] (setting [21]) and 1.22 in [15] (setting [22]). Further, the z-score was -0.622 (inactive) and 4.01 (active) and 2.55 (active) in test [17] (setting [27]); -0.0206 and -0.634 and 4.9 in test [17] (setting [28]). Further, the remaining NAD in [18] is 10 nM (inactive). In addition, in [19], the luciferase signal is 136 AU (inactive).

In the case of `CC[C@]1(O)C[C@@H]2CN(CCc3c([nH]c4ccccc34)[C@@](C(=O)OC)(c3cc4c(cc3OC)N(C)[C@H]3[C@@](O)(C(=O)OC)[C@H](OC(C)=O)[C@]5(CC)C=CCN6CC[C@]43[C@@H]65)C2)C1`, the nuclear beta-catenin stimulation in [6] (at 10 µM) was 78.2% (active) and 46.4% (active); in [6] (stimulation, at 2 µM), 49.7% and 61.6%. For the same molecule, in test [7], the insulin secretion stimulation is 5.8% (inactive) and 3.65% (inactive). Also, the viability decrease in test [8] was 84.6% (active) and 97.7% (active). For the same molecule, the tube area decrease in [9] is 108% (active) and 104% (active). The GLP1 secretion stimulation in test [10] was -1.3% (inactive) and 5.9% (inactive). In addition, the inhibition of viability in test [11] was 79.8% (active) and 74.2% (active). Besides, the viability decrease (inhibition) is 89.7% (active) and 76.2% (active) in test [12]; 84.7% (active) and 75.3% (active) in test [13]. In addition, the figures for the fold change in test [16] (setting [23]) and in [16] (setting [24]) were 1.08 (inactive) and 0.797, respectively. For the same molecule, the values for the cell count in test [16] (setting [25]) and in test [16] (setting [26]) were 794 and 738, respectively. Moreover, the remaining NAD in test [18] is 10 nM (inactive). Further, the luciferase signal in [19] was 72 AU (inactive).
